A short description of test [1]: CCTE_Harrill_HTTr_Viability_MCF7: CCTE's 6-hour Cell Viability Assessment for the High-Throughput Transcriptomics (HTTr) Platform, in MCF-7 cells cultured in DMEM + 10% fetal bovine serum, Harrill Lab (AID 2284010). The gist of the method:
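Membrane integrity was scored by high-content imaging of propidium iodide dye exclusion after a 6 h exposure across an eight-point dilution series. Data were fitted bidirectionally relative to DMSO as negative control and baseline.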

Test [2] can be described thus: CCTE_Harrill_HTTr_Apoptosis_MCF7: CCTE's 6-hour Apoptosis Assessment for the High-Throughput Transcriptomics (HTTr) Platform, in MCF-7 cells cultured in DMEM + 10% fetal bovine serum, Harrill Lab (AID 2284011). The gist of the method:
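MCF-7 (DMEM + 10% FBS), 384-well; 8-pt dilution series, 6 h chemical exposure; caspase-3/7 activation via CellEvent Caspase 3/7 Green, HCI; bidirectional fit vs DMSO.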

Test [3] can be described thus: CCTE_Simmons_MITO_basal_resp_rate: CCTE's HepG2 Seahorse XF Respirometric Screening Assay at Basal Respiratory State, Simmons Lab (AID 2284001). Conditions: actives raise or lower the signal. Summed up:
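HepG2 cells were given test chemicals at 7 concentrations, 125 nM to 100 uM final, and oxygen consumption rate was read every 6 min (3 min mix, 3 min measure) over 72 min. Basal-phase OCR was fitted bidirectionally against DMSO.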

A short description of test [4]: CCTE_Simmons_MITO_max_resp_rate: CCTE's HepG2 Seahorse XF Respirometric Screening Assay at Maximal Respiratory State [uncoupled], Simmons Lab (AID 2284002). The settings on record: actives raise or lower the signal. The gist of the method: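 Read-out is oxygen consumption rate at maximal respiration, taken after FCCP uncoupling of compound-treated HepG2 cells. Seven final concentrations from 125 nM to 100 uM were tested, each in three biological replicates.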

Test [5] is described as follows: CCTE_Simmons_MITO_inhib_resp_rate: CCTE's HepG2 Seahorse XF Respirometric Screening Assay at Inhibited Respiratory State [full ETC block], Simmons Lab (AID 2284006). Conditions: actives raise or lower the signal. Summed up:
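HepG2 cells on Seahorse XF96; oxygen consumption measured after test compound, then FCCP, then rotenone/antimycin A injections over 72 min. Test chemicals at 7 concentrations, 125 nM–100 uM final. OCR fitted bidirectionally versus DMSO.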

A short description of test [6]: CCTE_Harrill_HTTr_CellCount_MCF7: CCTE's Cell Proliferation Assessment for the High-Throughput Transcriptomics (HTTr) Platform, Harrill Lab (AID 2284012; active means hit-call score of the fitted dose curve at least 0.9, where 1 is the maximum;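 further: cells exposed to compound for six hours; intended direction is loss of nuclei count meaning fewer cells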). Summed up: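 MCF-7 cells were exposed for 6 h to an eight-point dilution series; Hoechst-labeled nuclei were counted by high content imaging. Curves were fitted bidirectionally against DMSO as negative control and baseline, with signal loss indicating reduced cell count.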

Test [7] in a line: CCTE_Shafer_MEA_acute_spike_number: CCTE's Neural Acute Assay for Total Number of Spikes, Shafer Lab (AID 2284008).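 On AC50: curve fitted for decrease in spike count so AC50 reflects inhibitors.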 Summed up: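 Read-out is the total spike count over 40 min, expressed as percent change from each well's own pre-treatment baseline and fitted in the loss direction against DMSO. Rat cortical neurons were exposed at 0.03-40 uM on DIV 13 or 15.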
Test [8] can be described thus: CCTE_Shafer_MEA_acute_firing_rate_mean: CCTE's Neural Acute Assay for Mean Firing Rate, Shafer Lab (AID 2284009).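 Further: analyzed for loss of signal so actives lower firing rate relative to DMSO.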 Summed up:
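Read-out: well-mean spike rate (spikes/recording length/electrodes), % change from 40 min pre-dose baseline to 40 min with compound. Rat cortical cultures, DIV 13 or 15, 37 C; 0.03-40 uM; DMSO as negative control.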

Results filed as inconclusive are left out. Active and inactive are the calls of the source. How the source made its calls, unless noted: active means hit-call score of the fitted dose curve at least 0.9, where 1 is the maximum; inactive means score below 0.9.

As for `CN(C)P(=O)(N(C)C)N(C)C`, the outcome in test [1] and in test [2] was inactive.

Take `COc1cc(-c2ccc(N)c(OC)c2)ccc1N`: the result in test [3], in test [4], in test [5], in test [1], in test [2] and in test [6] was inactive.

As for `CCN1CCC2(CC1)COc1cc3c(cc12)N(C(=O)c1ccc(-c2ccc(-c4nnc(C)o4)cc2C)cc1)CC3`, the AC50 was 7.7 µM (active) in test [7], 7.7 µM (active) in test [8] and 66.2 µM (active) in test [1]. The call in test [6] was inactive.

In the case of `Nc1ccc(-c2ccc(N)c(Cl)c2)cc1Cl`, the result in test [1], in test [2] and in test [6] was inactive.

As for `COC[C@H](C)N(C(=O)CCl)c1c(C)csc1C`, the result in test [1] was inactive.

On to `NC(=O)O`, for which the result in test [1] and in test [2] was inactive.

`CC(=O)OC(c1ccccc1)C(Cl)(Cl)Cl` (stereo not drawn): the call in test [7], in test [8], in test [1] and in test [6] was inactive.

On to `Fc1ccc(C2(Cn3cncn3)OC2c2ccccc2Cl)cc1` (stereo not drawn), for which the result in test [1] and in test [2] was inactive.

Consider `O=[N+]([O-])c1ccc2c3c(cccc13)CC2`, for which, in test [1], the result was inactive.

`COc1ccccc1OC`: the result in test [1] and in test [2] was inactive.

For the compound `ClCC(Cl)CCl`, the outcome in test [1] and in test [2] was inactive.

Consider `CCC(=O)c1ccccc1`, for which, in test [1], the outcome was inactive.

Take `COC(=O)Cc1ccccc1`: the outcome in test [7], in test [8] and in test [1] was inactive.

With `C1CCC(NC2CCCCC2)CC1`, the outcome in test [1] and in test [2] was inactive.

Turning to `CCCCCCCCC(=O)NCc1ccc(O)c(OC)c1`, the result in test [1], in test [2] and in test [6] was inactive.

With `CC(C)(OO)c1ccccc1`, the compound was classed as inactive in test [7], in test [8], in test [1], in test [2] and in test [6].

Turning to `O=C(O)C(Cl)(Cl)Cl`, the compound was classed as inactive in test [7], in test [8], in test [1], in test [2] and in test [6].

On to `O=C(OC1CCCCC1)c1ccccc1C(=O)OC1CCCCC1`, for which the result in test [1] and in test [2] was inactive.

Take `Cl/C=C/Cl`: the outcome in test [1] and in test [2] was inactive.

For `C=C(C)C(=O)[O][Sn]([CH2]CCC)([CH2]CCC)[CH2]CCC`, the AC50 was 6.57 µM (active) in test [3]; 5.4 µM (active) in test [4]; 0.0312 µM (active) in test [7]; 0.0311 µM (active) in test [8]; 22.3 µM (active) in test [1]; 11 µM (active) in test [6]. Further, the call in test [5] was inactive.

On to `CC(C)(C)c1cc(O)ccc1O`, for which the compound was called inactive in test [7] and in test [8].

On to `BrCCBr`, for which the outcome in test [1] and in test [2] was inactive.

As to `Cn1sc(Cl)cc1=O`, the result in test [1] and in test [2] was inactive.

Take `ClCCBr`: the result in test [1] was inactive.

With `CCOP(=S)(OCC)SCSP(=S)(OCC)OCC`, the compound was called inactive in test [7], in test [8], in test [1] and in test [2].

For the compound `O=Cc1cccc(Oc2ccccc2)c1`, the result in test [1] was inactive.

In the case of `C=C(C)C#N`, the result in test [1] and in test [2] was inactive.

As to `COC(=O)c1sccc1S(=O)(=O)NC(=O)Nc1nc(C)nc(OC)n1`, the outcome in test [1] and in test [2] was inactive.

As to `CNC`, the result in test [1] and in test [2] was inactive.

For `CNC(=O)O/N=C/C(C)(C)S(C)=O` (stereo not drawn), the result in test [1] and in test [2] was inactive.

`Cc1cc(Cl)ccc1O[C@H](C)C(=O)O`: the outcome in test [1] and in test [2] was inactive.

Turning to `Cc1ccccc1N`, the outcome in test [1] and in test [2] was inactive.

As a reminder, the AC50 is the concentration giving half of the maximal activity seen.

Values taken from PubChem BioAssay (EPA / NIEHS).
